Data reported in PubChem BioAssay AID463173 (ICCB-Longwood Screening Facility, Harvard Medical School, 2010).
In all, about 52,000 compounds went through this assay and about 4,300 (8.3%) were called active. Many of the other results were omitted from the sample, so actives are more common in it than they were. A number with no mark means an inactive call. Cut-off read from the data, not from the text of the source: active = survival mostly below about 52% (no sharp cut-off); inactive = mostly above about 56%.

system: DeltatarO mutant; test: growth inhibition of S. aureus wild type versus tarO mutant, primary screen, teichoic acid synthesis inhibitors, RN4220, OD600 (AID 463173); details: OD600, 18 h, active compounds read low, screened at 18.75 µg/mL (by protocol)

| Compound | survival |
| --- | --- |
| COc1ccc(C)cc1Nc1nc2ccccc2c2nnc(C)n12 | 135% |
| Cc1ccc(NC(=O)CN2C(=O)CCc3cc(S(=O)(=O)N4CCOCC4)ccc32)cc1N(C)C | 93% |
| O=C(Nc1cccc2cccnc12)c1ccccc1[N+](=O)[O-] | 68% |
| CCOc1ccc(N(Cc2ccccc2)C(=O)c2nc(S(C)(=O)=O)ncc2Cl)cc1 | 24% (active) |
| CCc1ccc(OCC(=O)Nc2ccc(S(=O)(=O)Nc3onc(C)c3C)cc2)cc1 | 73% |
| O=S(=O)(NCCc1ccc(Cl)cc1)c1ccc(N2CCCCS2(=O)=O)cc1 | 93% |
| N#C/C(=C/c1ccc(-c2ccc(Cl)c(C(=O)O)c2)o1)C(=O)NC1CCCC1 | 96% |
| Cc1cccn2c(Nc3ccccc3)c(-c3cccs3)nc12 | 89% |
| COc1ccccc1C(=O)CC1(O)C(=O)N(CC(N)=O)c2ccccc21 (stereo not drawn) | 61% |
| O=C(Cn1c(=O)n(Cc2ccco2)c(=O)c2oc3ccccc3c21)Nc1ccc(F)c(Cl)c1 | 44% (active) |
| CC1CCN(S(=O)(=O)c2ccc(N3CCCCS3(=O)=O)cc2)CC1 | 71% |
| Cc1ccc(-c2cc(NC(=O)COc3ccc(Cl)c(C)c3)on2)cc1 | 86% |
| O=C(CSc1nc(-c2ccc(F)cc2)cc(C(F)(F)F)n1)NCCc1ccccc1 | 73% |
| Cc1ccc(C(C)C)c(OCC(=O)Nc2ccc(C(=O)OC3CCCCC3)cc2)c1 | 33% (active) |
| Cc1ccc2ncc(C(=O)c3ccc(C)c(C)c3)c(S(=O)(=O)c3ccccc3)c2c1 | 70% |
| COc1cccc(NS(=O)(=O)c2ccc3[nH]cc(C(=O)NC4CCCCC4)c(=O)c3c2)c1 | 35% (active) |
| COc1cccc(-n2c(-c3ccco3)nc3c(cnn3-c3ccc(C)cc3)c2=O)c1 | 52% (active) |
| Cc1ccccc1Cn1c(CN2CCC(C(=O)NCc3ccc(Cl)cc3)CC2)cc2ccccc21 | 67% |
| Cc1cccc(OC(C)C(=O)N2CCC(c3nc4ccccc4o3)CC2)c1C (stereo not drawn) | 75% |
| Cc1ccc(OCCSc2nc3ccccc3n2CC(=O)N2CCOCC2)c(C)c1 | 93% |
| CCn1cc(C(=O)N2CCN(c3ccccc3F)CC2)c(=O)c2cc(S(=O)(=O)N(C)C)ccc21 | 122% |
| CCN(C(=O)c1cc2c(s1)-c1ccccc1OC2)c1cccc(C(F)(F)F)c1 | -1% (active) |

| Compound | survival |
| --- | --- |
| CSc1ncc(Cl)c(C(=O)N(Cc2ccc(C)cc2)C2CCS(=O)(=O)C2)n1 (stereo not drawn) | 88% |
| O=C1CC(c2ccccc2)Cc2[nH]c(=O)c(C(=O)Nc3cccc(F)c3)cc21 (stereo not drawn) | 89% |
| CCOC(=O)Cn1c(=O)n(CC2CCCO2)c2nc(-c3ccc(OCC)cc3)nc(C(N)=O)c21 (stereo not drawn) | -2% (active) |
| Cc1c(Cl)cccc1NC(=O)Cn1nc(C(F)(F)F)c2c1CCC2 | 73% |
| CC(C)NC(=O)CN1CCN(c2ccc(F)cc2)CC1 | 87% |
| COc1ccc2cc(C(=O)NCc3ccc4c(c3)CCN4C(=O)c3ccc(C)cc3)[nH]c2c1 | 75% |
| COc1ccc(CCNC(=O)CSc2cn(CCNC(=O)c3c(F)cccc3F)c3ccccc23)cc1OC | 79% |
| CCn1c(SCC(=O)c2ccc(C)cc2)nnc1C1CC1 | 66% |
| CCCCOc1ccc(-c2cc3c(=O)n(CC(=O)Nc4ccc(Cl)cc4Cl)ccn3n2)cc1 | 133% |
| CCOc1ccc(S(=O)(=O)NCC(c2ccc(N(C)C)cc2)N2CCc3ccccc32)cc1 (stereo not drawn) | 49% |
| Cc1ccc(S(=O)(=O)c2nc(-c3ccc(F)cc3)oc2SCC(=O)NC2CCCCC2)cc1 | 149% |
| COc1ccc(CNCC#N)cc1OC | 77% |
| CC(C)CCNC(=O)c1cc2sccc2n1Cc1ccc(F)cc1 | 87% |
| CC(=O)c1ccc(Nc2cc(C)nc3nc(Cc4ccccc4)nn23)cc1 | 64% |
| COCCN1C(=O)c2[nH]nc(-c3c(C)cc(C)cc3O)c2C1c1cccc(O)c1 (stereo not drawn) | 57% |
| CC(C(=O)Nc1cccc(N)c1)n1nnc2ccccc21 (stereo not drawn) | 65% |
| Cc1ccc(S(=O)(=O)NCC(c2ccc(N(C)C)cc2)N2CCCC2)cc1 (stereo not drawn) | 98% |
| N#C/C(=C\c1ccc(-c2ccccc2C(=O)O)o1)c1nc2ccccc2[nH]1 | 76% |
| Cc1ccc(CN(Cc2ccco2)C(=O)c2oc3ccc(C)cc3c2C)cc1 | 54% |
| CSc1ccc(-c2ccc3c(c2)OCCO3)nn1 | 91% |
| Cc1ccccc1-c1ccnc2c(-c3ccc(F)cc3)c(C)nn12 | 6% (active) |
| N#Cc1c(/N=C/N2CCCCC2)sc2c1CCCC2 | 80% |

| Compound | survival |
| --- | --- |
| COc1ccc(-c2nc3ccccc3s2)cc1NC(=O)c1cc(OC)c(OC)c(OC)c1 | 57% |
| COc1ccc2oc(-c3cccc(NC(=O)c4ccc(C#N)cc4F)c3)nc2c1 | 79% |
| CNS(=O)(=O)c1cn(CC(=O)Nc2ccc(C)c(N(C)C)c2)cc1S(=O)(=O)NC | 83% |
| Cc1ccc(C)c(N2CCN(CCCNC(=O)Nc3ccc(Cl)cc3)CC2)c1 | -5% (active) |
| Cc1cc(C)n(C(C)CC(=O)NCc2ccc(Cl)cc2)n1 (stereo not drawn) | 69% |
| CCc1ccc(CN(Cc2ccco2)C(=O)c2ccc(OC)cc2)cc1 | 52% (active) |
| Oc1ccc(Br)cc1C1CC(c2ccccc2)=NC(c2ccco2)N1 (stereo not drawn) | 1% (active) |
| Cc1cc(=O)[nH]c2nnc(SCC(=O)Nc3cc(C(F)(F)F)ccc3Cl)n12 | 116% |
| CCOC(=O)c1c(Oc2ccc(C(C)=O)cc2)nnc(-c2ccccc2)c1-c1ccccc1 | 67% |
| O=C(NCCCN1CCN(c2ccccc2)CC1)c1cc2c(s1)-c1ccccc1OC2 | 53% |
| CN(C)c1ccc(CNC(=O)CCn2c(=O)c3cccn3c3ccc(F)cc32)cc1 | 57% |
| O=c1cc(CSc2n[nH]c(-c3ccccc3)n2)[nH]c2ccccc12 | 129% |
| COC(=O)c1ccccc1NC(=O)CCC(=O)N1CC(C)Sc2ccccc21 (stereo not drawn) | 42% (active) |
| Nc1nc(N)nc(COc2ccccc2)n1 | 102% |
| CC(NC(=O)c1ccc2c(c1)N(Cc1cccc(F)c1)C(=O)c1ccccc1S2)c1ccccc1 (stereo not drawn) | 89% |
| COc1ccc(NC(=O)C2(c3cccs3)CCOCC2)cc1Cl | 91% |
| COc1cc(C2CC(=O)c3cnc(N4CCN(CCO)CC4)nc3C2)cc(OC)c1OC (stereo not drawn) | 92% |
| CS(=O)(=O)c1ncc(Cl)c(C(=O)Nc2c(C(=O)Nc3ccccc3)oc3ccccc23)n1 | 55% |
| CC(=O)Nc1ccc(NC(=O)CC(C)n2ccc(C)n2)cc1 (stereo not drawn) | 52% (active) |
| CCc1cccc(NC(=O)Cn2nc3c4cc(F)ccc4n(Cc4cccc(C)c4)cc-3c2=O)c1 | 84% |
| CCc1ccc(NC(=O)c2sc3nc(C)c(Cl)c(C)c3c2NC(=O)c2ccccc2OC)cc1 | 130% |
| CC(NC(=O)Nc1ccccc1C(F)(F)F)c1c(-n2cccc2)sc2c1CCCC2 (stereo not drawn) | 104% |

| Compound | survival |
| --- | --- |
| O=c1ccc2cc(S(=O)(=O)Nc3ccc(OC(F)(F)F)cc3)ccc2[nH]1 | 91% |
| CC1CCN(Cc2c(O)ccc3c(=O)c(-c4ccc(Cl)cc4)c(C(F)(F)F)oc23)CC1 | 60% |
| CCCCNC(=O)CCCn1c(=O)c2ccccc2n(Cc2cccc(Cl)c2)c1=O | 100% |
| Clc1ccccc1-c1nnc(COc2ccccc2)o1 | 50% |
| CCCCCNC(=O)c1ccc2c(c1)ncn2-c1cccc(C)c1 | 0% (active) |
| Cc1nn(-c2ccc(N3CCCC3)nn2)c(C)c1CCC(=O)NCc1ccccc1F | 82% |
| COc1cc(OC)cc(N2C(=O)CSC23C(=O)Nc2ccccc23)c1 (stereo not drawn) | 99% |
| O=C(OCc1ccccc1Cl)c1ccc(-c2nnn(Cc3ccccc3)n2)cc1 | 52% |
| O=S(=O)(c1ccc(C2CCCCC2)cc1)N1CCN(c2ccc(Cl)c(Cl)c2)CC1 | 54% (active) |
| O=C(CSc1nnnn1C1CCCC1)NCc1cccs1 | 103% |
| O=C(Nc1ccc2oc(-c3cccnc3)nc2c1)c1ccc(-c2ccccc2)o1 | 45% (active) |
| COc1ccc(CCNC(=O)CSc2n[nH]c(-c3ccccc3Cl)n2)cc1OC | 101% |
| CCc1ccc(CNC(=O)c2ccc3c(c2)nc2n3CCCCC2)cc1 | 79% |
| Cc1oc2ncnc(N3CCOCC3)c2c1C(=O)Nc1ccc(Br)cc1F | 135% |
| CCc1ccc(NC(=O)Cn2c(=O)c3cccn3c3ccccc32)cc1 | 56% |
| C#CCOc1ccc(-c2nnc(Nc3cccc(C)c3)c3ccccc23)cc1 | 31% (active) |
| CC1(C)C(=O)N(CC(=O)Nc2cccc(F)c2)c2ccc(S(=O)(=O)N3CCCCC3)cc21 | 81% |
| Cc1ccc2onc(CNC(=O)NCc3ccc(Cl)cc3)c2c1 | 77% |
| Cc1ccc(CCNC(=O)CCn2nc(-c3ccc(C)cc3)ccc2=O)cc1 | 94% |
| CCc1ccccc1NS(=O)(=O)c1ccc2[nH]cc(C(=O)N(CC(C)C)CC(C)C)c(=O)c2c1 | 84% |
| CN(C)CCCNc1nc(-c2ccc(Cl)cc2)cs1 | 132% |
| CC(=O)c1cccc(Nc2cc(C)nc3nc(-c4ccccc4C)nn23)c1 | 90% |
